Here are results for 15 compounds from PubChem BioAssay (NCI).

Among the test systems are SR leukemia; RPMI-8226 leukemia; OVCAR-8 ovarian; OVCAR-5 ovarian; OVCAR-4 ovarian; SK-OV-3 ovarian; OVCAR-3 ovarian; HS 578T breast; NCI/ADR-RES ovarian; IGROV1 ovarian.
Common to all, as to experiment: NCI-60 one-dose screen, 48 h (100 = growth as untreated, 0 = no growth, -100 = all killed)
Conditions in all cases: 10 µM unless noted

Structures are written as SMILES. Compounds without any hit were thinned out: in the full panel of roughly 83,000, 20% have a hit.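 Plates (96-well) were seeded with cells, treated with compound at one concentration, and incubated for 48 hours before percent growth was determined.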 Unmarked numbers belong to inactive results. The source made the active and inactive calls. The calls were made as follows: active = growth percent below 10; inactive = the rest.

Consider `COc1cc(/C=C2\SC(N3CCCCC3)=NC2=O)ccc1OCCCCCCOc1ccc(/C=C2\SC(N3CCCCC3)=NC2=O)cc1OC`, for which the growth was 0.724% (active) with SR leukemia; -5.76% (active) with RPMI-8226 leukemia; 8.07% (active) with OVCAR-8 ovarian; 40.6% with OVCAR-5 ovarian; 21% with OVCAR-4 ovarian; 41.9% with SK-OV-3 ovarian. For the same compound, the growth in the experiment on OVCAR-3 ovarian was -82.9% (active); in the experiment with HS 578T breast it was 7.66% (active); in the experiment with NCI/ADR-RES ovarian it was 0.636% (active).

As to `Cc1ccc(-c2cc(-c3ccccc3)n(-c3ccccc3)n2)cc1`, the growth in the experiment with SR leukemia is 72.3%; with RPMI-8226 leukemia, 83.8%; in the experiment with OVCAR-8 ovarian it was 105%; with OVCAR-5 ovarian, 95.8%; in the experiment with OVCAR-4 ovarian, 85.3%; in the experiment with SK-OV-3 ovarian it was 105%. Further, the growth was 103% with OVCAR-3 ovarian and 101% with NCI/ADR-RES ovarian.

For `Cc1nn(-c2nc3ccccc3s2)c(C)c1Oc1ccccc1O`, the growth is 19.6% with SR leukemia; 33.1% in the experiment on RPMI-8226 leukemia; 50.6% in the experiment with OVCAR-8 ovarian; 121% with OVCAR-5 ovarian; 74.9% in the experiment on OVCAR-4 ovarian; 75.3% with SK-OV-3 ovarian. In addition, the growth in the experiment with OVCAR-3 ovarian is 75.5%; with HS 578T breast it was 39%; with NCI/ADR-RES ovarian, 101%.

Consider `CC(=O)OC1Oc2cc(C)c(C)cc2-c2oc(=O)c(-c3ccccc3)cc21` (stereo unspecified), for which the growth was -42.2% (active) in the experiment on SR leukemia; -18.1% (active) in the experiment with RPMI-8226 leukemia; 24.4% in the experiment on OVCAR-8 ovarian; 67.9% in the experiment with OVCAR-5 ovarian; 42% with OVCAR-4 ovarian; 11.6% in the experiment on SK-OV-3 ovarian. The growth in the experiment on OVCAR-3 ovarian is -39.9% (active); in the experiment with HS 578T breast it was -19.5% (active); in the experiment on NCI/ADR-RES ovarian it was 25.3%.

Regarding `CC1Cc2ccccc2N1C(=O)c1ccc(C(=O)c2ccccc2)cc1` (stereo unspecified), the growth with SR leukemia is 97.6%; with RPMI-8226 leukemia, 74.3%; with OVCAR-8 ovarian it was 88.4%; in the experiment on OVCAR-5 ovarian it was 143%; in the experiment with OVCAR-4 ovarian, 71.2%; in the experiment with SK-OV-3 ovarian, 102%. Further, the growth was 78.9% in the experiment on OVCAR-3 ovarian, 96.3% in the experiment with HS 578T breast and 61.7% in the experiment on NCI/ADR-RES ovarian.

As for `Cc1cc(C)nc(NS(=O)(=O)c2ccc(Nc3nc4nc(SCc5ccccc5)nc(-c5ccc(O)cc5)c4c(=O)[nH]3)cc2)n1`, the growth in the experiment with SR leukemia is 85.7%; in the experiment with RPMI-8226 leukemia, 66.7%; in the experiment on OVCAR-8 ovarian, 97%; in the experiment with OVCAR-5 ovarian, 96.2%; in the experiment with OVCAR-4 ovarian, 104%; in the experiment with SK-OV-3 ovarian, 94.9%. Besides, the growth with OVCAR-3 ovarian was 120%; in the experiment on HS 578T breast, 103%; with NCI/ADR-RES ovarian, 97.3%.

Take `CC1c2ccccc2-c2ccccc2N1C` (stereo unspecified): the growth with SR leukemia was 96.3%; with RPMI-8226 leukemia, 90.5%; in the experiment with OVCAR-8 ovarian it was 106%; with OVCAR-5 ovarian, 101%; in the experiment with OVCAR-4 ovarian, 110%; with SK-OV-3 ovarian, 101%. The growth was 104% with OVCAR-3 ovarian, 112% with HS 578T breast and 108% in the experiment on NCI/ADR-RES ovarian.

`Cc1cc(C)cc(S(=O)(=O)n2ccc(-c3ccc4c(c3)CCC(C)(C)O4)n2)c1`: the growth in the experiment on SR leukemia was 76.5%; with RPMI-8226 leukemia, 73.2%; in the experiment on OVCAR-8 ovarian, 91%; in the experiment on OVCAR-5 ovarian, 116%; in the experiment with OVCAR-4 ovarian, 67.3%; with IGROV1 ovarian it was 105%. The results for the growth with OVCAR-3 ovarian, with HS 578T breast and in the experiment with NCI/ADR-RES ovarian were 87.9%, 92.7% and 79%, respectively.

In the case of `Nc1ccc(Oc2c(F)c(F)c(Oc3ccc(N)cc3)c(F)c2F)cc1`, the growth in the experiment on SR leukemia is 96.3%; in the experiment with RPMI-8226 leukemia it was 82.9%; with OVCAR-8 ovarian, 101%; in the experiment with OVCAR-5 ovarian, 83.4%; with OVCAR-4 ovarian it was 83.8%; in the experiment with SK-OV-3 ovarian, 105%. The growth in the experiment on OVCAR-3 ovarian was 101%; in the experiment on HS 578T breast, 95.4%; in the experiment with NCI/ADR-RES ovarian, 94%.

On to `Clc1ccc(C2=NN(c3ccc(Cl)cc3)C(c3cccc(Nc4ccnc5cc(Cl)ccc45)c3)C2)cc1` (stereo unspecified), for which the growth in the experiment with SR leukemia is 77%; in the experiment with RPMI-8226 leukemia, 71.7%; with OVCAR-8 ovarian, 80.4%; in the experiment on OVCAR-5 ovarian, 93.5%; in the experiment on OVCAR-4 ovarian it was 73%; in the experiment on SK-OV-3 ovarian, 60.7%. For the same compound, the growth was 85.8% in the experiment on OVCAR-3 ovarian and 74.1% in the experiment with NCI/ADR-RES ovarian.

Consider `CCCCc1n(Cc2ccc3ccccc3c2)cc[n+]1Cc1ccc2ccccc2c1`, for which the growth is -44.1% (active) with SR leukemia; -39.9% (active) in the experiment on RPMI-8226 leukemia; -35.8% (active) in the experiment on OVCAR-8 ovarian; 8.66% (active) in the experiment on OVCAR-5 ovarian; 9.46% (active) in the experiment with OVCAR-4 ovarian; -3.39% (active) in the experiment with SK-OV-3 ovarian. Moreover, the growth is -80.1% (active) with OVCAR-3 ovarian and 87.9% in the experiment on NCI/ADR-RES ovarian.

In the case of `COc1cc(/C=C\C(C)=N\Nc2ccccc2)ccc1O`, the growth was 39.3% in the experiment with SR leukemia; 76.3% in the experiment with RPMI-8226 leukemia; 90.5% with OVCAR-8 ovarian; 84.7% in the experiment with OVCAR-5 ovarian; 85.6% with OVCAR-4 ovarian; 121% with SK-OV-3 ovarian. Further, the growth in the experiment with OVCAR-3 ovarian is 89.2%; with HS 578T breast, 92.1%; with NCI/ADR-RES ovarian, 77.4%.

Take `CCCCCc1c(C)[nH]c(/C=C2\N=C(c3ccc[nH]3)C=C2OCc2ccccc2)c1C`: the growth with SR leukemia is -26.1% [100 µM] (active); in the experiment on RPMI-8226 leukemia, -46.2% [100 µM] (active); with OVCAR-8 ovarian it was -64.2% [100 µM] (active); in the experiment on OVCAR-5 ovarian, -98% [100 µM] (active); in the experiment with OVCAR-4 ovarian, -89.3% [100 µM] (active); with SK-OV-3 ovarian it was -97.1% [100 µM] (active). In addition, the growth in the experiment with OVCAR-3 ovarian is -89% [100 µM] (active); with NCI/ADR-RES ovarian, -48.5% [100 µM] (active).

As for `COc1cc(/C=C/c2cc(/C=C/c3ccc(O)c(OC)c3)n(C(=O)Cc3ccccc3)n2)ccc1O`, the growth in the experiment with SR leukemia was 4.44% (active); in the experiment with RPMI-8226 leukemia it was -34.2% (active); in the experiment with OVCAR-8 ovarian, -17% (active); in the experiment on OVCAR-5 ovarian, -18.7% (active); in the experiment on OVCAR-4 ovarian, 7.27% (active); in the experiment with IGROV1 ovarian, 11.4%. For the same compound, the growth is 1.55% (active) in the experiment on OVCAR-3 ovarian, 9.84% (active) in the experiment with HS 578T breast and 21.7% with NCI/ADR-RES ovarian.

Consider `O=C(c1ccc(N2CCOCC2)cc1[N+](=O)[O-])N1CCOCC1`, for which the growth in the experiment on SR leukemia is 423%; with RPMI-8226 leukemia, 128%; in the experiment on OVCAR-8 ovarian, 73.5%; in the experiment on OVCAR-5 ovarian it was 102%; in the experiment with OVCAR-4 ovarian it was 52%; in the experiment with SK-OV-3 ovarian, 110%. In addition, the growth is 110% in the experiment on OVCAR-3 ovarian, 33% in the experiment with HS 578T breast and 108% in the experiment on NCI/ADR-RES ovarian.
